Data published in PubChem BioAssay AID1159580 (chemical genetic matrix, 2015).
“And” between values parts separate entries of the source, which are not always exact repeats. Equal values may be shown once. Screen size: about 5,500 compounds; about 2,000 (36%) were called active. About 18% were inconclusive and are not listed. Cut-off read from the data, not from the text of the source: active = normalized growth mostly below about 0.91 (no sharp cut-off); inconclusive = no clear call, values can overlap the other calls; inactive = mostly above about 0.92. The list shows a part of the results.

Experiment: chemical genetic growth profiling, strain panel (AID 1159580);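 note: tested at 20 µM; growth read once vehicle control cultures reached saturation at 30 °C; 1 = growth at the plate median or of vehicle wells; lower values mean less growth of the strain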
Settings: S. cerevisiae deletion strains, growth OD

Measured: normalized growth

O=C(O)c1cc(=O)c2c(Cl)cc(Cl)cc2[nH]1
inactive: locus YAL013W, strain DEP1, stronger effect = lower value 1 | locus YAL021C, strain ccr4, stronger effect = lower value 1 | locus YAL026C, strain drs2, stronger effect = lower value 1.02 | locus YAL030W, strain snc1, stronger effect = lower value 1.02 | locus YAL040C, strain CLN3, stronger effect = lower value 0.995 | locus YBL061C, strain skt5, stronger effect = lower value 1.01 | locus YBR009C, strain hhf1, stronger effect = lower value 1 | locus YBR021W, strain FUR4, stronger effect = lower value 1 | locus YBR023C, strain chs3, stronger effect = lower value 1.02 | locus YBR171W, strain sec66, stronger effect = lower value 1.01 | locus YBR229C, strain ROT2, stronger effect = lower value 1.01 | locus YBR231C, strain swc5, stronger effect = lower value 1.02 | locus YBR279W, strain paf1, stronger effect = lower value 1.01 | locus YCL011C, strain gbp2, stronger effect = lower value 1.01 | locus YCL016C, strain dcc1, stronger effect = lower value 1.01 | locus YCL029C, strain bik1, stronger effect = lower value 1.01 | locus YCL061C, strain MRC1 (second series), stronger effect = lower value 0.998 | locus YCL061C, strain MRC1, stronger effect = lower value 1.02 | locus YCL069W, strain vba3, stronger effect = lower value 1 | locus YCR088W, strain abp1, stronger effect = lower value 1.01 | locus YDL005C, strain med2, stronger effect = lower value 1.01 | locus YDL035C, strain GPR1, stronger effect = lower value 1.01 | locus YDL040C, strain nat1, stronger effect = lower value 1.01 | locus YDL074C, strain BRE1, stronger effect = lower value 1 | locus YDL101C, strain DUN1, stronger effect = lower value 1.01 | locus YDL134C, strain PPH21, stronger effect = lower value 1.02 | locus YDL185W, strain tfp1, stronger effect = lower value 1.01 | locus YDL192W, strain arf1, stronger effect = lower value 1.02 | locus YDR001C, strain nth1, stronger effect = lower value 1.01 | locus YDR069C, strain doa4, stronger effect = lower value 1.02 | locus YDR101C, strain arx1, stronger effect = lower value 1.03 | locus YDR137W, strain rgp1, stronger effect = lower value 1.02 | locus YDR150W, strain NUM1, stronger effect = lower value 0.999 | locus YDR159W, strain sac3, stronger effect = lower value 1.01 | locus YDR162C, strain NBP2, stronger effect = lower value 1.02 | locus YDR195W, strain ref2 1.02 | locus YDR297W, strain sur2, stronger effect = lower value 1.01 | locus YDR318W, strain mcm21, stronger effect = lower value 1.02 | locus YDR334W, strain swr1, stronger effect = lower value 1.01 | locus YDR335W, strain msn5, stronger effect = lower value 1.01 | locus YDR363W, strain ESC2, stronger effect = lower value 0.974 | locus YDR388W, stronger effect = lower value 1.01 | locus YDR392W, strain spt3, stronger effect = lower value 0.979 | locus YDR502C, strain sam2, stronger effect = lower value 1.01 | locus YEL003W, strain gim4, stronger effect = lower value 1.01 | locus YEL037C, strain rad23, stronger effect = lower value 1.01 | locus YEL061C, strain CIN8 (second series), stronger effect = lower value 1.01 | locus YEL061C, strain CIN8, stronger effect = lower value 1 | locus YER002W, strain NOP16, stronger effect = lower value 1 | locus YER015W, strain faa2, stronger effect = lower value 1.02 | locus YER016W, strain bim1, stronger effect = lower value 1.01 | locus YER110C, stronger effect = lower value 1.03 | locus YER111C, strain swi4, stronger effect = lower value 1.02 | locus YER155C, strain BEM2 (second series), stronger effect = lower value 1.03 | locus YER155C, strain BEM2, stronger effect = lower value 0.994 | locus YER167W, strain BCK2, stronger effect = lower value 1 | locus YFR010W, strain ubp6, stronger effect = lower value 1.02 | locus YGL078C, strain dbp3, stronger effect = lower value 1.01 | locus YGL086W, strain mad1, stronger effect = lower value 1.02 | locus YGL167C, strain pmr1, stronger effect = lower value 1.02 | locus YGL173C, strain kem1, stronger effect = lower value 1.02 | locus YGL227W, strain vid30, stronger effect = lower value 1.01 | locus YGL240W, strain doc1, stronger effect = lower value 1.02 | locus YGL248W, strain PDE1, stronger effect = lower value 1.01 | locus YGL253W, strain hxk2, stronger effect = lower value 1.02 | locus YGR078C, strain PAC10, stronger effect = lower value 1 | locus YGR135W, strain pre9, stronger effect = lower value 1.03 | locus YGR229C, strain SMI1, stronger effect = lower value 1.05 and 0.981 | locus YGR252W, strain gcn5, stronger effect = lower value 1 | locus YHR013C, strain ard1, stronger effect = lower value 0.987 | locus YHR027C, strain rpn1, stronger effect = lower value 1.02 | locus YHR030C, strain SLT2, stronger effect = lower value 1 | locus YHR079C, strain IRE1 (second series), stronger effect = lower value 1.01 | locus YHR094C, strain hxt1, stronger effect = lower value 1.02 | locus YHR129C, strain ARP1, stronger effect = lower value 1.01 | locus YHR142W, strain chs7, stronger effect = lower value 1.02 | locus YHR200W, strain rpn10, stronger effect = lower value 1.01 | locus YIL066C, strain RNR3, stronger effect = lower value 1.01 | locus YIL073C, strain SPO22, stronger effect = lower value 1.04 | locus YIL125W, strain kgd1, stronger effect = lower value 1.01 | locus YIR030C, strain dcg1, stronger effect = lower value 1.01 | locus YJL092W, strain hpr5, stronger effect = lower value 1.01 | locus YJL095W, strain BCK1 (second series), stronger effect = lower value 1.01 | locus YJL095W, strain BCK1, stronger effect = lower value 0.998 | locus YJL115W, strain asf1, stronger effect = lower value 1.01 | locus YJL129C, strain trk1, stronger effect = lower value 1.01 | locus YJL134W, strain LCB3, stronger effect = lower value 1.01 | locus YJL154C, strain vps35, stronger effect = lower value 1.01 | locus YJL164C, strain tpk1, stronger effect = lower value 1.01 | locus YJL166W, strain qcr8, stronger effect = lower value 1.02 | locus YJL168C, strain set2, stronger effect = lower value 1.02 | locus YJL187C, strain SWE1 (second series), stronger effect = lower value 1
